# Measurements taken from publication PMC11006913.
# Where a chain is given by its changes, count along the chain named.
# Legend:
# Test in all cases: PBM; 200 nM protein, PBS
# Conditions in all cases: dsDNA, one strand shown
# HOXB9 [1] = biological target: HOXB9 (Homo sapiens, UniProt P17482 171-250, T197M)
# PAX4 [2] = biological target: T1, PAX4 (Homo sapiens, UniProt O43316 9-242, R200K)
# T1 sequence: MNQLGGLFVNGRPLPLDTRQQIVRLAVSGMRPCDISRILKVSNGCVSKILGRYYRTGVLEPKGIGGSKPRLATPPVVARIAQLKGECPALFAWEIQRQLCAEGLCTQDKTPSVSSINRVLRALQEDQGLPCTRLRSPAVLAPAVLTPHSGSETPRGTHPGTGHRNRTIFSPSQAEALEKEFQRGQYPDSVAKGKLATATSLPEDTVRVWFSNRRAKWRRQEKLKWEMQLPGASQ
# PAX4 [3] = biological target: T2, PAX4 (Homo sapiens, UniProt O43316 9-242)
# T2 sequence: T1 sequence with K192R
# HOXA2 [4] = biological target: HOXA2 (Homo sapiens, UniProt O43364 129-215, R185T)
# HOXB9 [5] = biological target: HOXB9 (Homo sapiens, UniProt P17482 171-250)
# ALX3 [6] = biological target: ALX3 (Homo sapiens, UniProt O95076 139-225, N203Q)
# PAX4 [7] = biological target: T3, PAX4 (Homo sapiens, UniProt O43316 9-242, R200Q)
# T3 sequence: T1 sequence with K192Q
# HOXA2 [8] = biological target: HOXA2 (Homo sapiens, UniProt O43364 129-215, R185K)
# PAX4 [9] = biological target: T4, PAX4 (Homo sapiens, UniProt O43316 9-242, F177V)
# T4 sequence: T1 sequence with F169V, K192R
# ALX3 [10] = biological target: ALX3 (Homo sapiens, UniProt O95076 139-225)
# PAX4 [11] = biological target: T5, PAX4 (Homo sapiens, UniProt O43316 9-242, F177Y)
# T5 sequence: T1 sequence with F169Y, K192R
# ALX3 [12] = biological target: ALX3 (Homo sapiens, UniProt O95076 139-225, L168Q)
# HOXB9 [13] = biological target: HOXB9 (Homo sapiens, UniProt P17482 171-250, R186Q)
# ALX3 [14] = biological target: ALX3 (Homo sapiens, UniProt O95076 139-225, L168V)
# PAX4 [15] = biological target: T6, PAX4 (Homo sapiens, UniProt O43316 9-242, R227W)
# T6 sequence: T1 sequence with K192R, R219W
# HOXA2 [16] = biological target: HOXA2 (Homo sapiens, UniProt O43364 129-215, Y150S)
# ALX3 [17] = biological target: ALX3 (Homo sapiens, UniProt O95076 139-225, N203S)
# HOXA2 [18] = biological target: HOXA2 (Homo sapiens, UniProt O43364 129-215)
# HOXC9 [19] = biological target: HOXC9 (Homo sapiens, UniProt P31274 178-260, K195R)
# HOXC9 [20] = biological target: HOXC9 (Homo sapiens, UniProt P31274 178-260)
# HOXD13 [21] = biological target: HOXD13 (Homo sapiens, UniProt P35453 263-343, T313R)
# HOXC9 [22] = biological target: HOXC9 (Homo sapiens, UniProt P31274 178-260, R193K)
# HOXD13 [23] = biological target: HOXD13 (Homo sapiens, UniProt P35453 263-343)
# HOXC10 = HOXC10 (Homo sapiens, UniProt Q9NYD6 254-340, K271E)
# HOXD13 [24] = biological target: HOXD13 (Homo sapiens, UniProt P35453 263-343, T313A)
# HOXC9 [25] = biological target: HOXC9 (Homo sapiens, UniProt P31274 178-260, R222W)
# PRRX1 [26] = biological target: PRRX1 (Homo sapiens, UniProt P54821 80-166, F113S)
# PRRX1 [27] = biological target: PRRX1 (Homo sapiens, UniProt P54821 80-166)
# NKX3-2 [28] = biological target: NKX3-2 (Homo sapiens, UniProt P78367 192-278, P234S)
# NKX3-2 [29] = biological target: NKX3-2 (Homo sapiens, UniProt P78367 192-278)
# VAX1 [30] = biological target: VAX1 (Homo sapiens, UniProt Q5SQQ9 86-172)
# VAX1 [31] = biological target: VAX1 (Homo sapiens, UniProt Q5SQQ9 86-172, T142I)
# VAX1 [32] = biological target: VAX1 (Homo sapiens, UniProt Q5SQQ9 86-172, K157R)
# HOXB6 = HOXB6 (Homo sapiens, UniProt P17509 132-218, K202E)
# MSX2 [33] = biological target: MSX2 (Homo sapiens, UniProt P35548 130-214, R199I)
# MSX2 [34] = biological target: MSX2 (Homo sapiens, UniProt P35548 130-214)
# MSX2 [35] = biological target: MSX2 (Homo sapiens, UniProt P35548 130-214, F161Y)
# MSX2 (Homo sapiens, UniProt P35548 130-214, F161Y), sequence (P35548 130-214 F161Y): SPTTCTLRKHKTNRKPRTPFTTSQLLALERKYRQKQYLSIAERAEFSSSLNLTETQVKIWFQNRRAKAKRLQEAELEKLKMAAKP
# HOXB9 (Homo sapiens, UniProt P17482 171-250, R186Q), sequence (P17482 171-250 R186Q): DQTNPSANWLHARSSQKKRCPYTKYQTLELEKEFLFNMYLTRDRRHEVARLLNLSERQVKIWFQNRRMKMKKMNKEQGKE
# HOXB9 (Homo sapiens, UniProt P17482 171-250, T197M), sequence (P17482 171-250 T197M): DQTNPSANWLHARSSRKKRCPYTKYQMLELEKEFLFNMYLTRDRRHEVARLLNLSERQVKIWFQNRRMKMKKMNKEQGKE
# HOXB9 (Homo sapiens, UniProt P17482 171-250), sequence (P17482 171-250): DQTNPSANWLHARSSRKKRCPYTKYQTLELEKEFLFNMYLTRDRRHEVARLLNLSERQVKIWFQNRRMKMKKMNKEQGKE
# HOXC9 (Homo sapiens, UniProt P31274 178-260, R222W), sequence (P31274 178-260 R222W): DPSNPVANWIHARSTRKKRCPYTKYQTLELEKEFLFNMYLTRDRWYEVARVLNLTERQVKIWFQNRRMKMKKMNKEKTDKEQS
# HOXD13 (Homo sapiens, UniProt P35453 263-343), sequence (P35453 263-343): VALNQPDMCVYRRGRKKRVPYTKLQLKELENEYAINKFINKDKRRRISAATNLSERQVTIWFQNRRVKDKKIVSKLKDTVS
# HOXC9 (Homo sapiens, UniProt P31274 178-260, K195R), sequence (P31274 178-260 K195R): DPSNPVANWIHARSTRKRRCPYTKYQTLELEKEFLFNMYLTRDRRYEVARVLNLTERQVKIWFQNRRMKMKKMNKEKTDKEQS
# HOXA2 (Homo sapiens, UniProt O43364 129-215, R185T), sequence (O43364 129-215 R185T): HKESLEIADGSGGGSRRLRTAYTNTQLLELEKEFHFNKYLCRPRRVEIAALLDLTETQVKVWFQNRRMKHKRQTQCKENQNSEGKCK
# HOXD13 (Homo sapiens, UniProt P35453 263-343, T313R), sequence (P35453 263-343 T313R): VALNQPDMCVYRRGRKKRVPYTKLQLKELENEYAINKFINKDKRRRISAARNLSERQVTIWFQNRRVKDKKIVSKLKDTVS
# ALX3 (Homo sapiens, UniProt O95076 139-225, N203S), sequence (O95076 139-225 N203S): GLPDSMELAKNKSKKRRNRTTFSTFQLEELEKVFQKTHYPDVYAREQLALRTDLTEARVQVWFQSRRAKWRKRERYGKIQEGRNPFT
# HOXC9 (Homo sapiens, UniProt P31274 178-260), sequence (P31274 178-260): as the sequence (P31274 178-260 R222W) above, with W45R counted along it
# HOXA2 (Homo sapiens, UniProt O43364 129-215, R185K), sequence (O43364 129-215 R185K): as the sequence (O43364 129-215 R185T) above, with T57K counted along it
# HOXA2 (Homo sapiens, UniProt O43364 129-215, Y150S), sequence (O43364 129-215 Y150S): as the sequence (O43364 129-215 R185T) above, with Y22S, T57R counted along it
# HOXC9 (Homo sapiens, UniProt P31274 178-260, R193K), sequence (P31274 178-260 R193K): as the sequence (P31274 178-260 R222W) above, with R16K, W45R counted along it
# HOXA2 (Homo sapiens, UniProt O43364 129-215), sequence (O43364 129-215): as the sequence (O43364 129-215 R185T) above, with T57R counted along it
# HOXD13 (Homo sapiens, UniProt P35453 263-343, T313A), sequence (P35453 263-343 T313A): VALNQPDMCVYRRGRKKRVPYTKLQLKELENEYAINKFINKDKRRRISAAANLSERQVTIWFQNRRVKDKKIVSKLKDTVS
# ALX3 (Homo sapiens, UniProt O95076 139-225, L168Q), sequence (O95076 139-225 L168Q): as the sequence (O95076 139-225 N203S) above, with L30Q, S65N counted along it
# VAX1 (Homo sapiens, UniProt Q5SQQ9 86-172), sequence (Q5SQQ9 86-172): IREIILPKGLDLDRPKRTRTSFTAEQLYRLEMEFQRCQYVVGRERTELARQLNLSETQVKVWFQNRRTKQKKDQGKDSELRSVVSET
# VAX1 (Homo sapiens, UniProt Q5SQQ9 86-172, T142I), sequence (Q5SQQ9 86-172 T142I): as the sequence (Q5SQQ9 86-172) above, with T57I counted along it
# MSX2 (Homo sapiens, UniProt P35548 130-214), sequence (P35548 130-214): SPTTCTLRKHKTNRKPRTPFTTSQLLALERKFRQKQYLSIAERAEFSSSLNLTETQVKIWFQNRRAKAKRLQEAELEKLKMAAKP
# HOXB6, sequence (P17509 132-218 K202E): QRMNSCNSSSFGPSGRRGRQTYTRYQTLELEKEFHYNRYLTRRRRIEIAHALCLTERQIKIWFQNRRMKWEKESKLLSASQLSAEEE
# NKX3-2 (Homo sapiens, UniProt P78367 192-278, P234S), sequence (P78367 192-278 P234S): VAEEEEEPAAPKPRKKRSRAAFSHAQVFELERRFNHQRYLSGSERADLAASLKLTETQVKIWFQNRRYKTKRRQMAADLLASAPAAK
# ALX3 (Homo sapiens, UniProt O95076 139-225), sequence (O95076 139-225): as the sequence (O95076 139-225 N203S) above, with S65N counted along it
# HOXC10, sequence (Q9NYD6 254-340 K271E): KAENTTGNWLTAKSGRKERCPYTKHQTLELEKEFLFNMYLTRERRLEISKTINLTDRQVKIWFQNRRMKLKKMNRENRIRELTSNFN
# ALX3 (Homo sapiens, UniProt O95076 139-225, L168V), sequence (O95076 139-225 L168V): as the sequence (O95076 139-225 N203S) above, with L30V, S65N counted along it
# ALX3 (Homo sapiens, UniProt O95076 139-225, N203Q), sequence (O95076 139-225 N203Q): as the sequence (O95076 139-225 N203S) above, with S65Q counted along it
# NKX3-2 (Homo sapiens, UniProt P78367 192-278), sequence (P78367 192-278): as the sequence (P78367 192-278 P234S) above, with S43P counted along it
# PRRX1 (Homo sapiens, UniProt P54821 80-166, F113S), sequence (P54821 80-166 F113S): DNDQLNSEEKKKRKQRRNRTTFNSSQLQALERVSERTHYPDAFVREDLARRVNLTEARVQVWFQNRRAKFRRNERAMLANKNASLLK
# PRRX1 (Homo sapiens, UniProt P54821 80-166), sequence (P54821 80-166): as the sequence (P54821 80-166 F113S) above, with S34F counted along it
# VAX1 (Homo sapiens, UniProt Q5SQQ9 86-172, K157R), sequence (Q5SQQ9 86-172 K157R): as the sequence (Q5SQQ9 86-172) above, with K72R counted along it
# MSX2 (Homo sapiens, UniProt P35548 130-214, R199I), sequence (P35548 130-214 R199I): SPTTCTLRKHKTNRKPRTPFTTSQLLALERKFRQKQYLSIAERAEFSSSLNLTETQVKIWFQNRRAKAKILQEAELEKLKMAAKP
sequence,measurement,setting,value
AGGCCCCC,binding signal,HOXB9 [1],"8.34 upbm affinity estimate (log intensity, higher = more binding, comparable within an allelic series)"
same,binding signal,PAX4 [2],"9.04 upbm affinity estimate (log intensity, higher = more binding, comparable within an allelic series)"
same,binding signal,PAX4 [3],"9.05 upbm affinity estimate (log intensity, higher = more binding, comparable within an allelic series)"
same,binding signal,HOXA2 [4],"7.07 upbm affinity estimate (log intensity, higher = more binding, comparable within an allelic series)"
same,binding signal,HOXB9 [5],"8.29 upbm affinity estimate (log intensity, higher = more binding, comparable within an allelic series)"
same,binding signal,ALX3 [6],"7.63 upbm affinity estimate (log intensity, higher = more binding, comparable within an allelic series)"
same,binding signal,PAX4 [7],"9.09 upbm affinity estimate (log intensity, higher = more binding, comparable within an allelic series)"
same,binding signal,HOXA2 [8],"9.91 upbm affinity estimate (log intensity, higher = more binding, comparable within an allelic series)"
same,binding signal,PAX4 [9],"8.99 upbm affinity estimate (log intensity, higher = more binding, comparable within an allelic series)"
same,binding signal,ALX3 [10],"7.61 upbm affinity estimate (log intensity, higher = more binding, comparable within an allelic series)"
same,binding signal,PAX4 [11],"8.97 upbm affinity estimate (log intensity, higher = more binding, comparable within an allelic series)"
same,binding signal,ALX3 [12],"7.47 upbm affinity estimate (log intensity, higher = more binding, comparable within an allelic series)"
same,binding signal,HOXB9 [13],"8.32 upbm affinity estimate (log intensity, higher = more binding, comparable within an allelic series)"
same,binding signal,ALX3 [14],"7.5 upbm affinity estimate (log intensity, higher = more binding, comparable within an allelic series)"
same,binding signal,PAX4 [15],"9.06 upbm affinity estimate (log intensity, higher = more binding, comparable within an allelic series)"
same,binding signal,HOXA2 [16],"10.2 upbm affinity estimate (log intensity, higher = more binding, comparable within an allelic series)"
same,binding signal,ALX3 [17],"7.61 upbm affinity estimate (log intensity, higher = more binding, comparable within an allelic series)"
same,binding signal,HOXA2 [18],"7.21 upbm affinity estimate (log intensity, higher = more binding, comparable within an allelic series)"
CCATAAAC,binding signal,HOXB9 [1],"9.33 upbm affinity estimate (log intensity, higher = more binding, comparable within an allelic series)"
same,binding signal,HOXC9 [19],"12.4 upbm affinity estimate (log intensity, higher = more binding, comparable within an allelic series)"
same,binding signal,HOXB9 [5],"11.8 upbm affinity estimate (log intensity, higher = more binding, comparable within an allelic series)"
same,binding signal,HOXC9 [20],"12.6 upbm affinity estimate (log intensity, higher = more binding, comparable within an allelic series)"
same,binding signal,HOXD13 [21],"10.8 upbm affinity estimate (log intensity, higher = more binding, comparable within an allelic series)"
same,binding signal,HOXC9 [22],"12.5 upbm affinity estimate (log intensity, higher = more binding, comparable within an allelic series)"
same,binding signal,HOXD13 [23],"12.1 upbm affinity estimate (log intensity, higher = more binding, comparable within an allelic series)"
same,binding signal,HOXC10,"11.3 upbm affinity estimate (log intensity, higher = more binding, comparable within an allelic series)"
same,binding signal,HOXD13 [24],"11.8 upbm affinity estimate (log intensity, higher = more binding, comparable within an allelic series)"
same,binding signal,HOXB9 [13],"11.5 upbm affinity estimate (log intensity, higher = more binding, comparable within an allelic series)"
same,binding signal,HOXC9 [25],"10.8 upbm affinity estimate (log intensity, higher = more binding, comparable within an allelic series)"
CAGAAGCC,binding signal,HOXB9 [1],"8.6 upbm affinity estimate (log intensity, higher = more binding, comparable within an allelic series)"
same,binding signal,PRRX1 [26],"9.41 upbm affinity estimate (log intensity, higher = more binding, comparable within an allelic series)"
same,binding signal,HOXB9 [5],"8.72 upbm affinity estimate (log intensity, higher = more binding, comparable within an allelic series)"
same,binding signal,HOXB9 [13],"8.73 upbm affinity estimate (log intensity, higher = more binding, comparable within an allelic series)"
same,binding signal,PRRX1 [27],"9.47 upbm affinity estimate (log intensity, higher = more binding, comparable within an allelic series)"
GGTCCCGA,binding signal,HOXB9 [1],"8.6 upbm affinity estimate (log intensity, higher = more binding, comparable within an allelic series)"
same,binding signal,HOXC9 [19],"9.69 upbm affinity estimate (log intensity, higher = more binding, comparable within an allelic series)"
same,binding signal,HOXB9 [5],"8.47 upbm affinity estimate (log intensity, higher = more binding, comparable within an allelic series)"
same,binding signal,HOXC9 [20],"9.62 upbm affinity estimate (log intensity, higher = more binding, comparable within an allelic series)"
same,binding signal,HOXC9 [22],"9.59 upbm affinity estimate (log intensity, higher = more binding, comparable within an allelic series)"
same,binding signal,HOXB9 [13],"8.44 upbm affinity estimate (log intensity, higher = more binding, comparable within an allelic series)"
same,binding signal,HOXC9 [25],"9.74 upbm affinity estimate (log intensity, higher = more binding, comparable within an allelic series)"
GGTTCGGA,binding signal,HOXB9 [1],"8.66 upbm affinity estimate (log intensity, higher = more binding, comparable within an allelic series)"
same,binding signal,HOXB9 [5],"8.54 upbm affinity estimate (log intensity, higher = more binding, comparable within an allelic series)"
same,binding signal,HOXB9 [13],"8.53 upbm affinity estimate (log intensity, higher = more binding, comparable within an allelic series)"
AGCCCCGG,binding signal,HOXB9 [1],"8.65 upbm affinity estimate (log intensity, higher = more binding, comparable within an allelic series)"
same,binding signal,HOXB9 [5],"8.31 upbm affinity estimate (log intensity, higher = more binding, comparable within an allelic series)"
same,binding signal,HOXD13 [21],"9.53 upbm affinity estimate (log intensity, higher = more binding, comparable within an allelic series)"
same,binding signal,HOXD13 [23],"9.4 upbm affinity estimate (log intensity, higher = more binding, comparable within an allelic series)"
same,binding signal,HOXD13 [24],"9.76 upbm affinity estimate (log intensity, higher = more binding, comparable within an allelic series)"
same,binding signal,HOXB9 [13],"8.53 upbm affinity estimate (log intensity, higher = more binding, comparable within an allelic series)"
same,binding signal,NKX3-2 [28],"10.6 upbm affinity estimate (log intensity, higher = more binding, comparable within an allelic series)"
same,binding signal,NKX3-2 [29],"10.6 upbm affinity estimate (log intensity, higher = more binding, comparable within an allelic series)"
CGCGCCCC,binding signal,HOXB9 [1],"8.45 upbm affinity estimate (log intensity, higher = more binding, comparable within an allelic series)"
same,binding signal,HOXA2 [4],"7.42 upbm affinity estimate (log intensity, higher = more binding, comparable within an allelic series)"
same,binding signal,HOXB9 [5],"8.02 upbm affinity estimate (log intensity, higher = more binding, comparable within an allelic series)"
same,binding signal,HOXA2 [8],"10.1 upbm affinity estimate (log intensity, higher = more binding, comparable within an allelic series)"
same,binding signal,VAX1 [30],"7.05 upbm affinity estimate (log intensity, higher = more binding, comparable within an allelic series)"
same,binding signal,HOXB9 [13],"8.34 upbm affinity estimate (log intensity, higher = more binding, comparable within an allelic series)"
same,binding signal,VAX1 [31],"6.95 upbm affinity estimate (log intensity, higher = more binding, comparable within an allelic series)"
same,binding signal,HOXA2 [16],"10.2 upbm affinity estimate (log intensity, higher = more binding, comparable within an allelic series)"
same,binding signal,HOXA2 [18],"7.21 upbm affinity estimate (log intensity, higher = more binding, comparable within an allelic series)"
same,binding signal,VAX1 [32],"7.04 upbm affinity estimate (log intensity, higher = more binding, comparable within an allelic series)"
ATAAATTG,binding signal,HOXB9 [1],"9.96 upbm affinity estimate (log intensity, higher = more binding, comparable within an allelic series)"
same,binding signal,HOXB6,"10 upbm affinity estimate (log intensity, higher = more binding, comparable within an allelic series)"
same,binding signal,ALX3 [17],"8.68 upbm affinity estimate (log intensity, higher = more binding, comparable within an allelic series)"
CCACGTCG,binding signal,HOXB9 [1],"8.7 upbm affinity estimate (log intensity, higher = more binding, comparable within an allelic series)"
same,binding signal,HOXB9 [5],"8.53 upbm affinity estimate (log intensity, higher = more binding, comparable within an allelic series)"
same,binding signal,HOXB9 [13],"8.57 upbm affinity estimate (log intensity, higher = more binding, comparable within an allelic series)"
CCGTGAGG,binding signal,HOXB9 [1],"8.4 upbm affinity estimate (log intensity, higher = more binding, comparable within an allelic series)"
same,binding signal,HOXB9 [5],"8.23 upbm affinity estimate (log intensity, higher = more binding, comparable within an allelic series)"
same,binding signal,MSX2 [33],"9.41 upbm affinity estimate (log intensity, higher = more binding, comparable within an allelic series)"
same,binding signal,MSX2 [34],"9.11 upbm affinity estimate (log intensity, higher = more binding, comparable within an allelic series)"
same,binding signal,HOXB9 [13],"8.2 upbm affinity estimate (log intensity, higher = more binding, comparable within an allelic series)"
same,binding signal,MSX2 [35],"9.23 upbm affinity estimate (log intensity, higher = more binding, comparable within an allelic series)"
